Screens deposited in PubChem by Corson Lab, School of Medicine, Indiana University.
The full list was thinned out, with hits kept by preference.
FECH inh: blocks human mitochondrial ferrochelatase activity; calls only at 10 µM (by protocol); hit rate 3.3% among 20,000; purified FECH, Ni-mesoporphyrin absorbance 550 nm; P22830;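 active = enzyme reaction rate more than 3 SD below the solvent-only control wells on the same plate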;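 also: lower slope than DMSO wells means FECH inhibition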
Target sequence (P22830 whole entry, looked up): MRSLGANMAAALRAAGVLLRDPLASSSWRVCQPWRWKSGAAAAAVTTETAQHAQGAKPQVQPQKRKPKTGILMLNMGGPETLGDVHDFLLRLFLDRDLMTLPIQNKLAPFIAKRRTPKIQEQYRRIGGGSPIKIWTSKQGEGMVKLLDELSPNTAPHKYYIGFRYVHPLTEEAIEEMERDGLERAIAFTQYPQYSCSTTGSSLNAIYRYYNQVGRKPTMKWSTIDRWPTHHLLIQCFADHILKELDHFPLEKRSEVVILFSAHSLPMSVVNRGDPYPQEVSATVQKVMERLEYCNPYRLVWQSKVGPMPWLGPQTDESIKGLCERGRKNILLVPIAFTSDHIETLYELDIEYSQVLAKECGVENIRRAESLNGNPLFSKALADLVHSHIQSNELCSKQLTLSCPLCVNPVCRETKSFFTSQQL
Of the large screens only hits and unclear results are named; the others gave an inactive call.

CNc1ncc(CN(C)C(=O)[C@@H]2C[C@@H](NC(=O)c3cccs3)CN2)cn1	none
CCN(CCCNC(=O)C1CCCN1c1nnc(N2CCCC2=O)s1)Cc1ccccc1 (stereo not given)	none
O=C(NCCC1COc2ccccc2O1)c1ccc(-c2ccc[nH]2)nc1 (stereo not given)	none
COc1c(C)cnc(Cn2c(=O)c3cnc(-c4cccs4)nc3n(C)c2=O)c1C	none
CC(C)CC(=O)Nc1nc2n(n1)C(c1ccc(Cl)cc1)C=C(c1ccc(Cl)cc1)N2 (stereo not given)	FECH inh active
COc1ccc(C(=O)Nc2ccccc2SCc2cc(=O)n3c(ncn3C(C)C)n2)cc1OC	none
CC(=O)N(C)c1ccc(NC(=O)CN2CCNC(=O)[C@@H]2Cc2ccccc2)cc1	none
O=S(=O)(c1ccc(Br)cc1)N1CCN(c2cc(-c3ccc(F)cc3)ncn2)CC1	none
Cc1cc2cc(C(=O)NCCCCc3ccccn3)ccc2o1	none
Cc1ccc(C2=CC(c3ccc(Cl)cc3)n3nc(NC(=O)C(C)C)nc3N2)cc1 (stereo not given)	none
Cc1cc(NC(=O)c2ccc(F)c(F)c2)n(-c2ncnc3c2cnn3-c2cccc(C)c2C)n1	none
CCC(NC(=O)c1coc(COc2ccc(F)cc2)n1)c1ncnn1C (stereo not given)	none
Cn1cc(NC(=O)CN2CCC=C(CNC(=O)N3CCCC3)C2)cn1	none
CCn1c(C2CCN(C(=O)c3cc(C(C)C)[nH]n3)CC2)n[nH]c1=O	none
CCc1ccccc1NC(=O)C(=O)N1CCN(C)C2(CCN(C)CC2)C1	none
NS(=O)(=O)c1ccc(CCNC(=O)CN2CCSc3ccccc32)cc1	none
COc1ccc(-c2csc(C)n2)cc1S(=O)(=O)Nc1ccc(S(N)(=O)=O)cc1	none
CCn1cc(-c2c(-c3ccccc3)ncn2Cc2ccc3nonc3c2)c(C)n1	none
CCCc1c(C)nc2ncnn2c1Sc1ccccc1NC(=O)c1cccc(Cl)c1	none
NS(=O)(=O)c1ccc(NC(=O)c2nn(-c3cccc(Cl)c3)ccc2=O)cc1	none
COc1cc(OC)c(NC(=O)CN2CCCN(Cc3ccccc3)S2(=O)=O)cc1Cl	FECH inh active
O=C(NCCN1CCCc2ccccc21)C1CCCN1c1nnc(N2CCCC2=O)s1 (stereo not given)	none
O=C1CN(Cc2ccc(F)cc2)S(=O)(=O)c2ccccc2N1Cc1cccc(C(F)(F)F)c1	none
CC(C)c1ccc2c(c1)-c1ccccc1S(=O)(=O)N2CC(=O)N1CC(=O)Nc2ccccc21	none
Cc1ccc(-c2ccnc(NCc3ncn[nH]3)n2)c(C)n1	none
CCCc1c(C)nc2ncnn2c1Sc1ccccc1NC(=O)c1ccc(C)cc1	none
Clc1ccccc1CCNc1ncnc2oc3c(c12)CCCC3	FECH inh active
COc1ccccc1CNC(=O)c1[nH]cnc1C(=O)NC1CCc2ccccc21 (stereo not given)	FECH inh active
CCc1ccccc1OCC(=O)Nc1ccccc1SCc1cc(=O)n2c(ncn2C(C)C)n1	none
NS(=O)(=O)c1ccc(CCNC(=O)CCCN2C(=O)c3cccnc3Sc3ccccc32)cc1	none
CCOc1ccc(NC(=O)c2cc(-c3ccc(OC)c(S(N)(=O)=O)c3)n[nH]2)cc1	none
Cc1cccc(CN2CCC(c3nn(C)c(=O)n3Cc3ccccc3)CC2)n1	none
NS(=O)(=O)c1ccc(CCNC(=O)CCN2C(=O)c3cccnc3Sc3ccccc32)cc1	FECH inh active
Cc1cc(N2CCCCC2)nc(N2CCN(S(=O)(=O)c3ccccc3)CC2)n1	none
Cc1nn(CC(C)NCCS(=O)(=O)N(C)C)c(C)c1Cl (stereo not given)	none
CCC(=O)Nc1cccc(C(=O)NCc2nc(Cc3cccs3)no2)c1	none
COc1ccccc1NC(=O)CN1CCCN(Cc2ccc(Cl)cc2)S1(=O)=O	none
CCOc1ccccc1NC(=O)CN1CCN(Cc2ccc(F)cc2Cl)S1(=O)=O	FECH inh active
C#CCN(C)C(=O)c1ccc(OCC(N)=O)cc1	none
NS(=O)(=O)c1ccc(NS(=O)(=O)c2ccc3c(c2)NC(=O)CC(=O)N3)cc1	none
CCOC(=O)C1CCC(CNC(=O)Nc2ccc(Sc3c(CC)c(C)nc4ncnn34)cc2)CC1 (stereo not given)	none
Cc1nc2c(C(=O)Nc3cnc4n3CCCC4)cccc2[nH]1	none
COc1ccccc1CN(Cc1cccnc1)C(=O)c1sc(C)nc1C	none
CCCc1cnc(C)nc1N1CCN(Cc2cccc3[nH]ccc23)CC1	none
COc1ccc(-c2cc(N3CCN(C(=O)Nc4ccc(OC)c(OC)c4)CC3)ncn2)cc1	none
Cc1ccc(-c2cc(O)c3c(c2)CN(C(=O)CCc2n[nH]c(C)n2)CCO3)cc1	none
Cc1ccc(CNC(=O)CN2CCN(Cc3ccccc3Cl)S2(=O)=O)cc1	none
COc1ccc(NC(=O)CN2CCN(Cc3ccc(F)cc3Cl)S2(=O)=O)cc1Cl	FECH inh active
CCc1c(C)nc2ncnn2c1Sc1ccccc1NC(=O)Nc1cc(Cl)ccc1C	none
Cc1nc2nc(-c3ccccc3)nn2c(Sc2ccccc2NC(=O)c2ccccc2)c1C	none
Cc1noc(C)c1CCn1c(=O)c2cnc(-c3cccs3)nc2n(C)c1=O	none
Cc1cc(C(=O)Nc2ccc(NC(=O)CN(C)C3CCCC3)cc2)co1	none
c1ccc(C(c2ccccc2)c2n[nH]c3c2CN(CCc2cn[nH]c2)CC3)cc1	none
C=CCNC(=O)CN1c2ccc(Br)cc2-c2ccccc2S1(=O)=O	FECH inh active
COCc1cc(CNC(=O)COc2c(C)ccc(C)c2C)[nH]n1	none
COc1ccc(C(=O)Nc2cc(C)nn2-c2ncnc3c2cnn3-c2cccc(Cl)c2)cc1	none
CCn1c(=O)n(-c2ccc(C)c(C)c2)c2nc(-c3ccc(C)c(C)c3)nc(C(N)=O)c21	none
Cc1cc(Sc2ccccc2NC(=O)C2CC2)n2nc(-c3ccccc3)nc2n1	none
CCOc1ccc(N(Cc2nc3nc(C)cc(C)n3n2)S(=O)(=O)c2ccccc2)cc1	none
Cc1ccc(C2=CC(c3ccc(F)cc3)n3nc(NS(=O)(=O)c4ccccc4)nc3N2)cc1 (stereo not given)	none
Cc1ccc(C2=CC(c3ccccc3Cl)n3nc(NS(=O)(=O)c4ccccc4)nc3N2)cc1 (stereo not given)	FECH inh active
CCCNS(=O)(=O)c1ccc(N2C(=O)CCS2(=O)=O)cc1	none
Cc1nc(C(C)C)ncc1C(=O)N1CCNCC1C(=O)NC1CC1 (stereo not given)	none
CC(=O)Nc1ccc(S(=O)(=O)N2CCN(c3nc(C)cc(N4CCCCC4)n3)CC2)cc1	FECH inh active
O=c1cc(CNc2cccc(Cl)c2)nc2nc(NCc3ccc(F)cc3)[nH]n12	none
Cn1c(=O)n(Cc2ccccc2F)c(=O)c2cnc(-c3cccs3)nc21	none
CCN1C(SCC(=O)N(C)c2ccccc2)=NS(=O)(=O)c2ccccc21	FECH inh active
COc1ccc(NC(=O)c2ccc(-c3cccc(NC(C)=O)c3)o2)cc1	none
O=C(c1csc(S(=O)(=O)N2CCC(Cc3ccccc3)CC2)c1)N1CCCC1	none
Nc1ccnc(N2C[C@@H]3C[C@H](C2)[C@@H]2CCCC(=O)N2C3)n1	none
Cc1ccc(NC(=O)C2CCCCC2)cc1OCc1cc(=O)n2cccc(C)c2n1	FECH inh active
CC(C)CCNC(=O)c1nc[nH]c1C(=O)N1CCC(O)(c2ccc(Cl)cc2)CC1	none
Cc1ccc(C(=O)Nc2cc(C)nn2-c2ncnc3c2cnn3-c2cccc(C)c2C)cc1	FECH inh active
Cc1ccc(NCc2nc3nc4c(c(=O)n3[nH]2)CCC4)c(C)c1	FECH inh active
CCCc1c(C)nc2ncnn2c1Sc1ccccc1NC(=O)c1ccc(C(C)(C)C)cc1	FECH inh active
CC(C)CN1CCC(NC(C)c2nncn2C)CC1 (stereo not given)	none
Cc1ccc(CCC(=O)N2CCNCC2C(=O)N2CCCC2)cc1C (stereo not given)	none
CC(C)CN1CCC(NCc2nncn2C2CCCCC2)CC1	none
CCCNC(=O)c1[nH]cnc1C(=O)NCCc1c[nH]c2ccccc12	none
CCc1nc(C)sc1CNC(=O)c1sccc1NC(C)=O	none
